Compound activity: PubChem, National Center for Advancing Translational Sciences (NCATS)
Only some compounds are listed: those with a hit (about 15% of all), similar ones and a draw of the others.
Pf growth 96h = P. falciparum growth inhibition at 96 hours; P. falciparum luciferase reporter growth, 96 h; Potency, µM (top dose mostly 28.7 µM), inactives show at the highest dose activity change, negative = inhibition, hits mostly inhibitors; 320,000 compounds, 6.9% hits; AID 504834; note: potency is the fitted concentration of half-maximal effect; % is set by controls: 0 for no effect and ±100 for the full control effect
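Readout is luminescence from an integrated firefly luciferase in P. falciparum. Red cells, 2% hematocrit and 0.05% parasitemia final, were cultured with compound through two parasite generations (96 hours) at 37 C, 5% CO2.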
Sm TGR inh = S. mansoni TGR enzyme inhibition; Q962Y6; purified TGR, DTNB reduction, TNB absorbance 405 nm; Potency, µM (top dose mostly 114 µM), for the others: at the highest dose activity change, negative = inhibition, usual class: inhibitors; 360,000 compounds, 3% hits; AID 485364; note: potency is the fitted concentration of half-maximal effect; % is set by controls: 0 for no effect and ±100 for the full control effect; nearly all actives have a fitted effect of over 60% in size
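First, TGR (20 nM dispensed) and NADPH were mixed with compound. Second, a 15 min room-temperature incubation followed. Third, further NADPH and then DTNB were added to start the reaction. Finally, TNB absorbance was monitored kinetically.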
Pf growth 48h = inhibits P. falciparum growth in the first generation, 48 h; Potency, µM (top dose mostly 28.7 µM), for the others: top-dose activity change, negative = inhibition, usual class: inhibitors; 310,000 compounds, 5.9% hits; AID 504832; P. falciparum luciferase growth in erythrocytes, 48 h; note: potency is the fitted concentration of half-maximal effect; % is set by controls: 0 for no effect and ±100 for the full control effect
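First compound was added to culture medium, then infected red cells at 0.1% parasitemia and 2% hematocrit (final). After incubation at 37 C under 5% CO2, luciferase detection reagent was dispensed and light output recorded.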
SARS PLP yeast = inhibitors of SARS-CoV papain-like protease in yeast | S. cerevisiae expressing SARS-CoV PLpro, growth rescue | Potency, µM (top dose mostly 32.9 µM), for inactives: at the top dose activity, positive = growth rescue, usual class: activators | 330,000 compounds, 0.19% hits; calls by dose curve; note: potency is the fitted concentration of half-maximal effect; 0% is about no effect; nearly all actives have a fitted effect of over 55% in size
HCMV inh = inhibitors of human cytomegalovirus. activity change, negative = inhibition, % at 57.5 µM. HFF cells, HCMV-luciferase reporter, 72 h; hits give low values. AID 1259415. 410,000 compounds, 4.5% hits; in the data active = activity change below about -60%; inconclusive = no clear call, values can overlap the other calls; inactive = above about -39%; note: % is set by controls: 0 for no effect and ±100 for the full control effect
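Two compound doses tested in HFFs infected with HCMV-luciferase, MOI 1 PFU/cell, 72 h at 37C. Lysate luminescence read with OneGlo; data normalized against buffer-only and 10uM Salinomycin inhibitor controls.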
HCV inh = HCV inhibition; Huh7.5.1 HCVcc-Cre infection, luciferase reporter, 44 h; 340,000 compounds, 3.4% hits; Potency, µM (doses to about 41.8 µM), inactives show top-dose activity change, negative = inhibition, actives largely listed as inhibitors; AID 651820; note: potency is the fitted concentration of half-maximal effect; % is set by controls: 0 for no effect and ±100 for the full control effect
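Compounds are dispensed onto cells plated 4 h earlier at 1,000 per well, with HCVcc-Cre virus (about 0.5 moi) added next. Following 44 h of culture, luminescent signal is measured for 15 sec after 15 min with substrate at room temperature.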
* marks the source's active call; other numbers are inactive results; ? = inconclusive; · = no result shown; + = active, no number; [ ] = remark or other dose. Unless noted, calls come from the whole dose curve; as a rule, active = well fitted curve in the direction sought with a large enough effect; inconclusive = small, poorly fitted or top-dose-only effect, or another doubt; inactive = no such curve, though single readings can be large; an effect the other way counts as inactive or inconclusive.

SMILES	Pf growth 96h	Sm TGR inh	Pf growth 48h	SARS PLP yeast	HCMV inh	HCV inh
Cc1cc(OCc2cc(C(=O)N(Cc3nccn3C)C(C)C)no2)cc(C)c1Cl	15µM*	-6%	0%	2%	47	11µM*
CN(C(=O)c1cccc(S(=O)(=O)N2CCOCC2)c1)c1c(N)n(Cc2ccccc2)c(=O)[nH]c1=O	-2%	5%	-7%	2%	?	-2%
COc1cccc(N/C(N)=N/c2nc(CSc3ccccn3)cc(=O)[nH]2)c1	-18%	3%	2%	-3%	·	·
Cc1ccc(S(=O)(=O)NCCc2nnc3ccc(N4CCOCC4)nn23)cc1	·	·	·	·	-19	·
O=C(O)[C@H]1C(=CCO)O[C@H]2CC(=O)N12	15%	·	3%	·	·	·
Cc1ccccc1NC(=O)c1c(C)oc2ccc(O)c(CN(C)Cc3ccccc3)c12	·	-7%	·	·	-17	·
CC(=O)Cn1c(CN2CCCC2)nc2ccccc2c1=O	35%	-4%	10%	-2%	29	4%
COCCN(C(=O)CCc1ccc(OC)cc1)c1nnc(-c2ccncc2)s1	34%	0%	11%	0%	-4	-22%
CC[C@@]1(O)C(=O)OCc2c1cc1n(c2=O)Cc2cc3c(N)cccc3nc2-1	1.2µM*	?	1.9µM*	0%	-99*	27%
CCc1ccc(NC(=O)CSc2nc(NS(=O)(=O)c3ccccc3)cc(=O)[nH]2)cc1	4.1µM*	-3%[57.1 µM]	?	1%	29	?
CCn1nc2cc(C(=O)NCCc3cccs3)ccc2c1OC	-12%	12%	183%	18%	80	-10%
COc1ccc(CN(C(=O)c2nsc(Cl)c2Cl)C(C(=O)NC2CCCC2)c2ccc(C)cc2)cc1 (stereo unspecified)	10µM*	-6%	?	-37%	?	?
COc1cc(C(=O)NC(=S)Nc2ccc(Cl)c(C(=O)O)c2)cc(OC)c1OC	?	40µM*	33%	1%	19	5%
COC(=O)[C@@H]1[C@@H](CO)[C@@H]2Cn3c(ccc(Br)c3=O)[C@H]1N2S(=O)(=O)c1ccccc1F	·	·	·	·	-6	·
COc1ccc(CCN2C(=O)CC(NNc3ccc([N+](=O)[O-])cc3)C2=O)cc1OC (stereo unspecified)	0%	27%	?	-1%	5	-9%
COc1ccccc1N=C1SC(C(=O)Nc2ccc(F)cc2)CC(=O)N1C (stereo unspecified)	?	1%	10µM*	4%	-21	9%
Cc1cc(OC(C)C(=O)N2CCN(CCc3ccccn3)CC2)ccc1Cl (stereo unspecified)	·	-3%	·	·	-9	·
O=C(NCCCN1CCN(Cc2ccccc2)CC1)C1CCN(c2nnc(-n3cccc3)s2)CC1	63%	1%	?	-3%	?	?
COc1ccc(CN2CC(=O)N(c3ccccc3C)C2=S)cc1OC	96%	3%	9.3µM*	1%	24	?
N#Cc1cc(C(=O)c2cc(Cl)ccc2O)cn(-c2ccccc2)c1=O	1.9µM*	-6%	9.3µM*	7%	-1	10%
O=C(O)C1C2C=CC(C2)C1C(=O)NCCCN1CCOCC1 (stereo unspecified)	12µM*	-17%	6%	7%	-11	-17%
COc1ccc(C(=O)/C=C/c2cc(OC)c(O)c(OC)c2)c(F)c1	?	50µM*	-7%	-33%	-96*	13µM*
O=C(Cn1c(=O)oc2cc(S(=O)(=O)N3CCCC3)ccc21)N1CCN(c2ccccn2)CC1	12µM*	-4%	-7%	4%	-15	?
O=C(N/N=C/c1cccc(Br)c1)C1CC(=O)N(c2ccccc2)C1 (stereo unspecified)	-9%	-2%	9%	-1%	-12	3%
COc1cccc(NC(=O)CCC2CCN(C(=O)c3scnc3C)CC2)c1	49%	-2%	6%	0%	20	1%
SMILES	Pf growth 96h	Sm TGR inh	Pf growth 48h	SARS PLP yeast	HCMV inh	HCV inh
O=C(Nc1ccccc1N1CCN(C(=O)c2ccccc2)CC1)c1cccc(Cl)c1	?	8%	?	-6%	-20	?
O=C(c1cccc(F)c1)n1nnc2ccccc21	·	35µM*	2%	-2%	12	9%
C[C@@H]1CN([C@H](C)CO)C(=O)c2cc(C#CC3CCCCC3)cnc2O[C@H]1CN(C)Cc1cccnc1	·	·	·	·	-22	·
CCC(CO)Nc1ncnc2c1cnn2-c1ccc(C)cc1 (stereo unspecified)	·	-4%	·	·	3	·
CCC(=O)N(C)/C=C1\Sc2ccccc2C1=O	1%	-36%	-1%	-18%	153	11%
CCOC(=O)N1CCN(C(=O)C[C@@H]2C[C@@]3(C(=O)OC)CCCCC=C3N(CCc3ccc(OC)c(OC)c3)C2=O)CC1	·	·	·	·	55	·
CCc1nc(NCC2CC2)c2nnn(Cc3ccccc3)c2n1	·	·	·	·	2	·
O=C1/C(=C/c2cccs2)SC(=S)N1CC(=O)N1CCCCC1CCO (stereo unspecified)	16%	-1%	-7%	1%	-83*	-16%
CCN(CC)CCCNc1oc(-c2ccccc2[N+](=O)[O-])nc1C#N	2.6µM*	-21%	?	-1%	-2	26%
COc1cc(CNC2CCCCCCC2)cc(Br)c1OCC#N	-102%	-9%	?	11%	?	?
NC(=S)N/N=C1\CCOc2ccc(Cl)cc21	?	0%	-10%	1%	-104*	?
Cc1cc2c(ccc3[nH]onc32)n1	5%	32µM*	20%	-12%	-33	?
C(=N\Nc1nc(-c2ccccc2)cs1)/c1cccs1	?	-24%	-79%	?	103	10µM*
COc1cc(CNCc2ccco2)ccc1OCc1ccccc1	108%	0%	4%	-2%	-35	11µM*
Oc1ccc(Cl)cc1CNc1cnc2ccccc2c1	2.6µM*	-33%	-22%	-2%	22	?
Cc1nn(Cc2ccc(Cl)c(Cl)c2)c(C)c1NC(=O)c1sc2ccccc2c1Cl	4%[5.75 µM]	4%	18%	-1%	-18	22µM*
COc1cccc(-c2cnc(C(O)c3cccc(F)c3)[nH]2)c1 (stereo unspecified)	·	·	·	·	39	·
Cc1ccc(NC(=O)c2ccc(-n3c(C)nnc3C)cc2)cc1F	·	3%	·	·	5	·
COc1ccc(-n2cc(C(=O)c3cc4ccccc4oc3=O)c(C(C)=O)n2)cc1	·	-26%	23%	0%	-67*	-3%
O=C(Cc1nc2ccccc2[nH]1)c1ccc(Br)cc1	1.7µM*	-7%	?	-11%	0	-17%
Cc1ccc(NC(=O)CN2C(=O)c3cccnc3Sc3ccccc32)cc1C	·	1%	·	·	47	·
CC(=O)c1ccc(N(C(=O)Cn2nnc(-c3ccccc3)n2)C(C(=O)NC2CCCCC2)c2ccccn2)cc1 (stereo unspecified)	9.3µM*	5%	-20%	-11%	10	-10%
